This note sets out measurements from PubChem BioAssay (NCI).

This is part of a sample that, as a whole, favours compounds with a hit. Of some 83,000 tested, about 20% had one in any assay.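 Cells were grown in 96-well plates and exposed to the test compound at a single concentration for 48 hours; results are reported as percent growth, with values below 10 considered active.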 Unmarked numbers belong to inactive results. Activity calls are given as the source filed them.

This experiment has as its system MDA-MB-468 breast. As to the kind of experiment: NCI-60 one-dose screen, 48 h (100 = growth as untreated, 0 = no growth, -100 = all killed). As to conditions: 10 µM unless noted.
`CN1CCN(Cc2ccc(NC(=O)c3ccc(C#Cc4c(N)ncc5ccc(F)cc45)cc3)cc2C(F)(F)F)CC1`: the growth is -73.6% (active).

As for `CC(=O)/C(=C/c1ccccc1)C(=O)CC(C)C`, the growth was 93.7%.

On to `CC(=O)N[C@H](C(=O)N[C@@H](CCCNC(=N)N)C(=O)N[C@@H](CCCCN)C(=O)N[C@@H](CCCNC(=N)N)C(=O)N[C@]1(C)CCCCCC/C=C\CCC[C@@](C)(C(=O)N[C@@H](CCCNC(=N)N)C(=O)N[C@@H](CCC(=O)O)C(=O)N[C@@H](CC(C)C)C(=O)N[C@H](C(=O)N[C@@H](CCC(=O)O)C(N)=O)C(C)C)NC(=O)[C@H](CCC(N)=O)NC(=O)[C@H](CC(C)C)NC(=O)[C@H](CC(C)C)NC(=O)[C@H](CCCNC(=N)N)NC(=O)[C@H](CCCNC(=N)N)NC(=O)[C@H](CC(C)C)NC1=O)C(C)C`, for which the growth is 20.5%.

In the case of `N#Cc1c(-c2ccccc2)cc(-c2ccccc2)n(CCCCCCC(=O)O)c1=O`, the growth is 88.9%.

Take `Cc1ncc(C#N)c(N)n1`: the growth was 89.3%.

Turning to `ClCC1(Cn2cnc3c(Cl)nc(Cl)nc32)COC1`, the growth is 19.4%.

For the compound `CC(=O)Nc1nc(C)c(C(=O)N/N=C/c2cccn2C)s1`, the growth was 111%.

For the compound `OC(Cc1cccnc1)c1ccccc1` (stereo not given), the growth is 111%.

`Oc1c(C(Nc2ccccn2)c2cccc(Oc3ccccc3)c2)ccc2cccnc12` (stereo not given): the growth was -79.2% (active).

In the case of `CCc1ccc(NC(=O)N[C@@H](Cc2cc(F)cc(F)c2)C(=O)N[C@@H]2C(=O)N3CCC[C@H]3C(=O)N3CCO[C@H](C)[C@H]3C(=O)N[C@@H](CO)C(=O)N3C[C@H](C)C[C@H]3C(=O)O[C@H]2C)c(F)c1`, the growth was -7.66% (active).
